The values that follow come from PubChem BioAssay (NCI).

Structures are written as SMILES. The panel holds about 83,000 compounds, 20% with a hit somewhere; the sample as a whole holds those more often.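 In brief: 96-well plates, 48 h treatment, single concentration, percent growth endpoint.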 The source made the active and inactive calls. How the source made its calls: active means growth percent below 10; inactive means the rest.

This experiment deals with MDA-MB-468 breast. The experiment can be described thus: NCI-60 one-dose screen, 48 h (100 = growth as untreated, 0 = no growth, -100 = all killed). The note with it: 10 µM unless noted.
Take `O=C1c2cc3c(cc2-c2c1c1cc(F)c(F)cc1c(=O)n2CCCn1ccnc1)OCO3`: the growth is -53.6% (active).
In the case of `CCOC(=O)c1ccc(N2NC(=O)/C(=C/c3ccc([N+](=O)[O-])o3)C2=O)cc1`, the growth is 106% (inactive).
As to `CCC1(C2CCCC2)NC(=O)NC1=O` (centres undefined), the growth is 101% (inactive).
Then `CCOP(=O)(OCC)/C(=C\N1C(=O)CC(=O)NC1=S)C(=O)OC`, with 107% (inactive); and `Fc1cccc(Oc2ccc(Nc3ncnc4ccc(OCCCN5CCOCC5)cc34)cc2Cl)c1`, with -14.1% (active).
Then `Cc1cc2nc(C(Cl)Cl)nc(-c3ccc(S(=O)(=O)N(C)C)cc3)n2n1`, with -20.2% (active); and `C1=CC(c2nn3c(-c4ccccc4)nnc3s2)=Cc2ccccc2O1`, with 44.9% (inactive).
Then `CC[C@]12C=CCN3CC[C@@]4(c5cc([C@H]6CCC(=O)N6)c(OC)cc5N(C)[C@H]4[C@@](O)(C(=O)OC)[C@@H]1OC(C)=O)[C@@H]32`, with 110% [2.5 µM] (inactive); and `COC(=O)C1(C)COP(=O)(NC23CC4CC(CC(C4)C2)C3)OC1` (centres undefined), with 110% (inactive); and `C=CCc1cc(OC)c(OC)c(OC)c1`, with 91% (inactive).
In the case of `N=C(N)c1ccc(-c2ccc(-c3ccc4ccccc4c3)s2)s1`, the growth is -16.3% (active).
Then `CCOC(=O)C(=O)C(C(=O)OCC)c1ccccc1` (centres undefined), with 111% (inactive); and `COc1ccc(-c2nc3sccn3c2/C=C/C(=O)c2cc(OC)c(OC)c(OC)c2)cc1OC`, with -13.4% (active).
Then `COc1cccc(/C=N/NC(=O)c2cnn3c2NC(c2ccccc2)C3)c1Oc1ccccc1` (centres undefined), with 47.3% (inactive).
